Among all 5,500 compounds or so, about 2,000 (36%) were called active. Inconclusive results (about 18%) are left out. No stated cut-off is given here; in the data, active means normalized growth mostly below about 0.91 (no sharp cut-off); inconclusive means no clear call, values can overlap the other calls; inactive means mostly above about 0.92. The list shows a part of the results.
Experiment: chemical genetic growth profiling, strain panel (AID 1159580);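 further: tested at 20 µM; growth read once vehicle control cultures reached saturation at 30 °C; 1 = growth at the plate median or of vehicle wells; lower values mean less growth of the strain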
Conditions: growth OD
[1] = S. cerevisiae deletion strains, locus YBR021W, strain FUR4, active compounds read low
[2] = S. cerevisiae deletion strains, locus YBR229C, strain ROT2, active compounds read low
[3] = S. cerevisiae deletion strains, locus YCL029C, strain bik1, active compounds read low
[4] = S. cerevisiae deletion strains, locus YDL035C, strain GPR1, active compounds read low
[5] = S. cerevisiae deletion strains, locus YDL074C, strain BRE1, active compounds read low
[6] = S. cerevisiae deletion strains, locus YDL101C, strain DUN1, active compounds read low
[7] = S. cerevisiae deletion strains, locus YDL134C, strain PPH21, active compounds read low
[8] = S. cerevisiae deletion strains, locus YDL185W, strain tfp1, active compounds read low
[9] = S. cerevisiae deletion strains, locus YDL192W, strain arf1, active compounds read low
[10] = S. cerevisiae deletion strains, locus YDR101C, strain arx1, active compounds read low
[11] = S. cerevisiae deletion strains, locus YDR162C, strain NBP2, active compounds read low
[12] = S. cerevisiae deletion strains, locus YDR318W, strain mcm21, active compounds read low
[13] = S. cerevisiae deletion strains, locus YDR388W, active compounds read low
[14] = S. cerevisiae deletion strains, locus YDR502C, strain sam2, active compounds read low
[15] = S. cerevisiae deletion strains, locus YEL061C, strain CIN8, active compounds read low
[16] = S. cerevisiae deletion strains, locus YER110C, active compounds read low
[17] = S. cerevisiae deletion strains, locus YER155C, strain BEM2, active compounds read low
[18] = S. cerevisiae deletion strains, locus YER167W, strain BCK2, active compounds read low
[19] = S. cerevisiae deletion strains, locus YGL078C, strain dbp3, active compounds read low
[20] = S. cerevisiae deletion strains, locus YGL086W, strain mad1, active compounds read low
[21] = S. cerevisiae deletion strains, locus YGL248W, strain PDE1, active compounds read low
[22] = S. cerevisiae deletion strains, locus YGR135W, strain pre9, active compounds read low
[23] = S. cerevisiae deletion strains, locus YGR252W, strain gcn5, active compounds read low
[24] = S. cerevisiae deletion strains, locus YHR079C, strain IRE1 (second series), active compounds read low
[25] = S. cerevisiae deletion strains, locus YHR094C, strain hxt1, active compounds read low
[26] = S. cerevisiae deletion strains, locus YHR129C, strain ARP1, active compounds read low
[27] = S. cerevisiae deletion strains, locus YHR200W, strain rpn10, active compounds read low
[28] = S. cerevisiae deletion strains, locus YIL066C, strain RNR3, active compounds read low
[29] = S. cerevisiae deletion strains, locus YIL073C, strain SPO22, active compounds read low
[30] = S. cerevisiae deletion strains, locus YIL125W, strain kgd1, active compounds read low
[31] = S. cerevisiae deletion strains, locus YIR030C, strain dcg1, active compounds read low
[32] = S. cerevisiae deletion strains, locus YJL095W, strain BCK1, active compounds read low
[33] = S. cerevisiae deletion strains, locus YJL134W, strain LCB3, active compounds read low
[34] = S. cerevisiae deletion strains, locus YJL168C, strain set2, active compounds read low
[35] = S. cerevisiae deletion strains, locus YJL187C, strain SWE1 (second series), active compounds read low
[36] = S. cerevisiae deletion strains, locus YJR075W, strain HOC1, active compounds read low
[37] = S. cerevisiae deletion strains, locus YKL068W, active compounds read low
[38] = S. cerevisiae deletion strains, locus YKL085W, strain MDH1 (second series), active compounds read low
[39] = S. cerevisiae deletion strains, locus YKL085W, strain MDH1, active compounds read low
[40] = S. cerevisiae deletion strains, locus YKR001C, strain vps1, active compounds read low
[41] = S. cerevisiae deletion strains, locus YLR039C, strain RIC1, active compounds read low
[42] = S. cerevisiae deletion strains, locus YLR058C, strain SHM2, active compounds read low
[43] = S. cerevisiae deletion strains, locus YLR102C, strain apc9, active compounds read low
[44] = S. cerevisiae deletion strains, locus YLR268W, strain sec22, active compounds read low
[45] = S. cerevisiae deletion strains, locus YLR330W, strain CHS5, active compounds read low
[46] = S. cerevisiae deletion strains, locus YLR371W, strain rom2, active compounds read low
[47] = S. cerevisiae deletion strains, locus YLR418C, strain cdc73, active compounds read low
[48] = S. cerevisiae deletion strains, locus YML016C, strain PPZ1, active compounds read low
[49] = S. cerevisiae deletion strains, locus YML032C, strain rad52, active compounds read low
[50] = S. cerevisiae deletion strains, locus YML124C, strain tub3, active compounds read low
[51] = S. cerevisiae deletion strains, locus YMR078C, strain ctf18, active compounds read low
[52] = S. cerevisiae deletion strains, locus YMR223W, strain ubp8, active compounds read low
[53] = S. cerevisiae deletion strains, locus YMR263W, strain SAP30, active compounds read low
[54] = S. cerevisiae deletion strains, locus YMR307W, strain GAS1, active compounds read low
[55] = S. cerevisiae deletion strains, locus YNL067W, strain RPL9B, active compounds read low
[56] = S. cerevisiae deletion strains, locus YNL233W, strain BNI4, active compounds read low
[57] = S. cerevisiae deletion strains, locus YNL250W, strain rad50, active compounds read low
[58] = S. cerevisiae deletion strains, locus YNL271C, strain bni1, active compounds read low
[59] = S. cerevisiae deletion strains, locus YNL298W, strain CLA4, active compounds read low
[60] = S. cerevisiae deletion strains, locus YNL307C, strain MCK1, active compounds read low
[61] = S. cerevisiae deletion strains, locus YNR052C, strain pop2, active compounds read low
[62] = S. cerevisiae deletion strains, locus YOL006C, strain TOP1, active compounds read low
[63] = S. cerevisiae deletion strains, locus YOL012C, strain htz1
[64] = S. cerevisiae deletion strains, locus YOL147C, strain pex11, active compounds read low
[65] = S. cerevisiae deletion strains, locus YOR061W, strain CKA2, active compounds read low
[66] = S. cerevisiae deletion strains, locus YOR069W, strain VPS5, active compounds read low
[67] = S. cerevisiae deletion strains, locus YOR136W, strain idh2, active compounds read low
[68] = S. cerevisiae deletion strains, locus YOR144C, strain elg1, active compounds read low
[69] = S. cerevisiae deletion strains, locus YOR184W, strain ser1, active compounds read low
[70] = S. cerevisiae deletion strains, locus YOR316C, strain cot1, active compounds read low
[71] = S. cerevisiae deletion strains, locus YPR119W, strain clb2, active compounds read low
[72] = S. cerevisiae deletion strains, locus YPR141C, strain kar3, active compounds read low
[73] = S. cerevisiae deletion strains, locus YPR163C, strain tif3, active compounds read low
[74] = S. cerevisiae deletion strains, locus YPR167C, strain met16, active compounds read low
[75] = S. cerevisiae deletion strains, strain wtn01, active compounds read low
[76] = S. cerevisiae strains, strain wild type, active compounds read low

Measured: normalized growth

COc1cc2c(cc1OC)C1C(=O)c3c(O)cc4c(c3OC1CO2)C=CC(C)(C)O4 (configuration not stated)
active: [40] 0.718
inactive: [1] 1.01 | [2] 1 | [3] 1.01 | [4] 0.965 | [5] 0.962 | [6] 1.01 | [7] 0.985 | [8] 1.01 | [9] 0.98 | [10] 1.02 | [11] 1 | [12] 0.995 | [13] 1 | [14] 1.03 | [15] 0.989 | [16] 1.02 | [17] 1.02 | [18] 1 | [19] 1.03 | [20] 1.02 | [21] 1.01 | [22] 1.06 | [23] 1.03 | [24] 1.01 | [25] 1.02 | [26] 0.991 | [27] 1.01 | [28] 0.981 | [29] 1.08 | [30] 1.02 | [31] 1.03 | [32] 1.01 | [33] 0.998 | [34] 1 | [35] 0.997 | [36] 0.999 | [37] 1.01 | [38] 1.01 | [39] 1.01 | [41] 0.871 | [42] 0.977 | [43] 1.02 | [44] 1.01 | [45] 0.987 | [46] 1.02 | [47] 0.988 | [48] 1.01 | [49] 1.02 | [50] 1.03 | [51] 1.03 | [52] 1.01 | [53] 1.01 | [54] 0.949 | [55] 1.01 | [56] 1.01 | [57] 1.05 | [58] 1.03 | [59] 1.01 | [60] 1.02 | [61] 1.03 | [62] 0.933 | [63] 1.33 | [64] 0.999 | [65] 0.987 | [66] 1.01 | [67] 1 | [68] 1.01 | [69] 1.01 | [70] 1.01 | [71] 1.03 | [72] 1.03 | [73] 1 | [74] 1.03 | [75] 1.01 | [76] 0.932

COc1cc2c(cc1OC)C1C(=O)c3c(OC)cc4c(c3OC1CO2)CCC(C)(C)O4 (configuration not stated)
inactive: S. cerevisiae deletion strains, locus YAL013W, strain DEP1, active compounds read low 1.01 | [1] 1.02 | [2] 1.02 | [3] 0.987 | [4] 1 | [5] 1.03 | [6] 1.03 | [7] 1.02 | [8] 0.988 | [9] 0.983 | [10] 0.984 | S. cerevisiae deletion strains, locus YDR150W, strain NUM1, active compounds read low 1.02 | [11] 1.06 | [12] 0.988 | [13] 0.99 | [14] 0.997 | [15] 1.01 | [16] 0.985 | [17] 1.02 | [18] 1.01 | [19] 0.981 | [20] 0.975 | [21] 1.02 | S. cerevisiae deletion strains, locus YGR078C, strain PAC10, active compounds read low 1.03 | [22] 1.01 | S. cerevisiae deletion strains, locus YGR229C, strain SMI1, active compounds read low 1.01 | [23] 0.948 | S. cerevisiae deletion strains, locus YHR030C, strain SLT2, active compounds read low 1.01 | [24] 0.988 | [25] 0.987 | [26] 1.01 | [27] 0.993 | [28] 1.02 | [29] 0.948 | [30] 0.983 | [31] 0.985 | [32] 1.01 | [33] 1.01 | [34] 0.979 | [35] 1.02 | S. cerevisiae deletion strains, locus YJR043C, strain POL32, active compounds read low 1 | [36] 1.01 | S. cerevisiae deletion strains, locus YKL009W, strain mrt4, active compounds read low 0.999 | [37] 0.983 | [38] 0.978 | [39] 0.978 | S. cerevisiae deletion strains, locus YKL190W, strain CNB1, active compounds read low 1.02 | [40] 0.961 | [41] 0.964 | [42] 1.02 | [43] 0.992 | S. cerevisiae deletion strains, locus YLR262C, strain YPT6, active compounds read low 0.994 | [44] 0.972 | [45] 1.01 | S. cerevisiae deletion strains, locus YLR342W, strain FKS1 (second series), active compounds read low 0.981 | [46] 0.988 | [47] 1 | [48] 1.02 | [49] 0.966 | [50] 0.99 | [51] 0.979 | [52] 0.973 | [53] 1.03 | [54] 0.99 | [55] 1.03 | S. cerevisiae deletion strains, locus YNL128W, strain TEP1, active compounds read low 1.02 | S. cerevisiae deletion strains, locus YNL153C, strain GIM3, active compounds read low 1.03 | [56] 1.04 | [57] 0.968 | [58] 0.981 | [59] 1 | [60] 0.969 | S. cerevisiae deletion strains, locus YNL322C, strain KRE1, active compounds read low 1.02 | [61] 0.976 | [62] 1.04 | [63] 0.96 | [64] 0.988 | [65] 1.02 | [66] 1.01 | [67] 0.981 | [68] 0.994 | [69] 0.95 | [70] 0.98 | S. cerevisiae deletion strains, locus YPL055C, strain LGE1, active compounds read low 1.05 | S. cerevisiae deletion strains, locus YPL241C, strain CIN2, active compounds read low 1.01 | [71] 0.983 | [72] 0.966 | [73] 0.976 | [74] 0.983 | [75] 0.997 | [76] 1

From PubChem BioAssay AID1159580 (chemical genetic matrix, 2015)
